Activity calls are given as the source filed them.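 Rule for the calls: active = activity change under -35% in any replicate well, with more than 20 beads read in that well; inactive = the rest.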
molecular target: Caspase recruitment domain-containing protein 9 (Homo sapiens) + E3 ubiquitin-protein ligase TRIM62 (Homo sapiens) (UniProt Q9H257+Q9BVG3); test: CARD9/TRIM62 protein interaction inhibitors – cell lysate, HEK293FT lysates, Luminex bead ELISA, primary screen (AID 1259341); details: PE fluorescence, stronger effect = lower value, concentration not given here;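 note: PE anti-Flag signal of Flag-CARD9 captured by myc-TRIM62 beads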
Sequence (Q9BVG3 whole entry, looked up, the tested form may be a part): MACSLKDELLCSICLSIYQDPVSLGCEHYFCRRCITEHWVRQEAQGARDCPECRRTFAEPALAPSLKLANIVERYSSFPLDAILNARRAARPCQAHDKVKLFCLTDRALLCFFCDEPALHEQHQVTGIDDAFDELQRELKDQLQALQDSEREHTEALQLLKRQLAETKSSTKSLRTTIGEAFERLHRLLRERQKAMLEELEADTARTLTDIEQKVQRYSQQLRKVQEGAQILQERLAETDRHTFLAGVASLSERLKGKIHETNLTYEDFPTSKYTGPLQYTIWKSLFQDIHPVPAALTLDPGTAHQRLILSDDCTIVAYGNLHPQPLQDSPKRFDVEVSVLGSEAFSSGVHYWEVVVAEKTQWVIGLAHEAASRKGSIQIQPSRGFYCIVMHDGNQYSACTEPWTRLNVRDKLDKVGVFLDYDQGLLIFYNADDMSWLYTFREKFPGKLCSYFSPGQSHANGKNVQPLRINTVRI
Sequence (Q9H257 whole entry, looked up, the tested form may be a part): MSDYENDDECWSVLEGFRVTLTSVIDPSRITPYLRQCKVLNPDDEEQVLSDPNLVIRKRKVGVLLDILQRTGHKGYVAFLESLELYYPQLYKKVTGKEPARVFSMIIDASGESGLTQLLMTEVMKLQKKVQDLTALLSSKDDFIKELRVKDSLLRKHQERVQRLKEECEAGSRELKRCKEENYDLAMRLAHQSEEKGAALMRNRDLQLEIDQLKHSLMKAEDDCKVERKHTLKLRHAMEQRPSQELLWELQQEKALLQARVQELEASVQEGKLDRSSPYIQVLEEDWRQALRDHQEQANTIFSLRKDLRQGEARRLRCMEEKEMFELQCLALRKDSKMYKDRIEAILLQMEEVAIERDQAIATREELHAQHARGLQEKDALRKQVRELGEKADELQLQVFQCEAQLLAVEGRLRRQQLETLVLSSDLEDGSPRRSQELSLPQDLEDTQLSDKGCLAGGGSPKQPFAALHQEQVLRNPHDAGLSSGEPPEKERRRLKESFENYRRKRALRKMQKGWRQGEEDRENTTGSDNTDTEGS

Activity change, negative = inhibition, inactive:
O=C(Cc1ccc(S(=O)(=O)N2CCOCC2)s1)Nc1nc2c(s1)CCCC2 -0.777%
CS(=O)(=O)N1CCN(c2ccc([N+](=O)[O-])c(SCc3ccco3)c2)CC1 -5.97%
O=S(=O)(Nc1nc2ccccc2nc1NCc1ccco1)c1ccccc1 1.68%
CCOc1cc2c(C#N)c(N3CCNCC3)nc(N)c2c(N)n1 -2.85%
O=[N+]([O-])c1c(NCCCO)cc(SCc2ccco2)c2nonc12 15.3%
CCOC(=O)/C=C/S(=O)(=O)c1ccc(NC(C)=O)cc1 -8.13%
CCCC(=O)NCc1ccc2c(c1)cc(C)n2C 7.86%
CCCc1cc(C(=O)N2CC[C@H]3CNC[C@H]32)n(C)n1 -0.754%
O=C(COC(=O)c1ccc(S(=O)(=O)NCc2ccco2)cc1)Nc1ccc(Cl)cn1 -0.897%
CCOc1ccc(CNc2nc(-c3nnc(-c4ccc(F)cc4)o3)nc3ccccc23)cc1 14.1%
Cc1cccc(Nc2nc(C(=O)Nc3cc(F)ccc3F)nc3ccccc23)c1 1.63%
Cc1sc2ncnc(SCc3ccco3)c2c1C -1.85%
O=C(O)C1Oc2cc3ccccc3cc2O1 -13.6%
C[C@H](CO)N1C[C@H](C)[C@@H](CN(C)CC2CCCCC2)OCCCC[C@H](C)Oc2ccc(NS(=O)(=O)c3ccc(Cl)cc3)cc2C1=O 8.08%
O=C(Nc1cccc2ccccc12)NC1CC1 -2.1%
Cc1nn2c(c1-c1ccccc1)NC(c1ccco1)=CC2c1ccco1 (stereo unspecified) 21.4%
O=C1c2cccnc2C(=O)N1Cc1ccc(S(=O)(=O)NCc2ccco2)cc1 29.2%
Cc1cc(C)c2c(N)c(C(=O)Nc3cccc4ccccc34)sc2n1 -1.34%
CC1=CCC(C(=O)O)C(C(=O)NC2CCCCC2)C1 (stereo unspecified) -6.81%
CCOC(=O)c1ccc(-c2ccc(C3CC(=O)Nc4cc5c(cc43)OCCO5)o2)cc1 (stereo unspecified) -0.752%
O=C(O)C(c1ccccc1)C(c1ccccc1)c1ccccc1 (stereo unspecified) 6.86%
Cc1oc(CSCc2cc(C(=O)O)c(C)o2)cc1C(=O)O 1.21%
O=S(=O)(Nc1nc2ccc(S(=O)(=O)N3CCCCC3)cc2s1)c1ccccc1 -0.733%
C[C@H](CO)N1C[C@H](C)[C@H](CN(C)C(=O)C2CCCCC2)OCCCC[C@H](C)Oc2ccc(NS(=O)(=O)c3cccs3)cc2C1=O 6.16%
Cc1ccc(S(=O)(=O)Nc2ccc3c(c2)C(=O)N([C@H](C)CO)C[C@H](C)[C@@H](CN(C)CC2CCCCC2)OCCCC[C@H](C)O3)cc1 4.51%
O=C(Nc1nccs1)c1cc(-c2ccccn2)nc2c(Cl)cccc12 -0.831%
COc1ccc(-c2nc(C)c(C(C)=O)n2O)cc1OC -2.22%
OCc1ccc(O)c2ncccc12 -35%
O=C1CC(c2ccco2)Cc2nc(N3CCc4ccccc4C3)ncc21 (stereo unspecified) -4.59%
O=S(=O)(c1ccc2nc(-c3ccco3)c(-c3ccco3)nc2c1)N1CCOCC1 -5.03%
Nc1cc2c(cc1O)CCCC2 -4.6%
O=C(Nc1nncs1)c1cc(-c2ccco2)nc2ccccc12 -5.26%
C(=C\c1ccco1)/c1nc2ccccc2[nH]1 -9.75%
Cc1[nH]c2ccc(Cl)cc2c(=O)c1CN1CCCC1 0.531%
C[C@H](CO)N1C[C@H](C)[C@@H](CN(C)C(=O)C2CCCCC2)OCCCC[C@H](C)Oc2ccc(NS(C)(=O)=O)cc2C1=O 9.86%
O=C(N/N=C/C=C/c1ccco1)c1cncc(Br)c1 -8.78%

Source: PubChem BioAssay AID1259341 (Broad Institute, 2017)
